The results in this text go back to PubChem BioAssay (NCI).

This is part of a sample that, as a whole, favours compounds with a hit. Of some 83,000 tested, about 20% had one in any assay.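 Compound tested at a single concentration for 48 hours in 96-well plates; a percent growth value below 10 was scored as active.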 A number with no mark means an inactive call. Activity calls are given as the source filed them.

Assay in all cases: NCI-60 one-dose screen, 48 h (100 = growth as untreated, 0 = no growth, -100 = all killed)
One assay deals with NCI-H23 lung. The note with it: 10 µM unless noted.
In another assay the test system is NCI-H226 lung. The note with it: 10 µM unless noted.
A further assay has as its system NCI-H322M lung. The note with it: 10 µM unless noted.
The next assay deals with HOP-92 NSCLC. The note with it: 10 µM.
In a further assay the test system is NCI-H522 lung. The note with it: 10 µM.
A further assay deals with A549/ATCC NSCLC. The note with it: 10 µM unless noted.
Another assay deals with 786-0 renal. The note with it: 10 µM unless noted.
For a further assay, the system named is COLO 205 colon. The note with it: 10 µM unless noted.
Another assay relates to DU-145 prostate. The note with it: 10 µM unless noted.
The next assay relates to K-562 leukemia. The note with it: 10 µM unless noted.
The subject of the next assay is MALME-3M melanoma. The note with it: 10 µM unless noted.
The next assay relates to MDA-MB-231 breast. The note with it: 10 µM unless noted.
The test system of a further assay is RXF 393 renal. The note with it: 10 µM unless noted.
The subject of a further assay is SF-268 CNS. The note with it: 10 µM unless noted.
In another assay the test system is SF-295 CNS. The note with it: 10 µM unless noted.
In a further assay the test system is SF-539 CNS. The note with it: 10 µM unless noted.
A further assay has as its system UACC-257 melanoma. The note with it: 10 µM unless noted.
The subject of another assay is M14 melanoma. The note with it: 10 µM unless noted.

As to `CCCCCCCCCc1cc[n+](CC(=O)c2ccc([N+](=O)[O-])cc2)cc1`, the growth with NCI-H23 lung was 14.2%; with NCI-H226 lung, 31.8%; in the assay with NCI-H322M lung, 71.6%; with HOP-92 NSCLC, -45.2% (active); in the assay on NCI-H522 lung, -12.9% (active); with A549/ATCC NSCLC, -23.7% (active). Besides, the growth in the assay with 786-0 renal is 31.9%; in the assay on COLO 205 colon it was -76.9% (active); in the assay on DU-145 prostate it was 23.7%; in the assay with K-562 leukemia, -4.43% (active); in the assay on MALME-3M melanoma, -34.9% (active); in the assay on MDA-MB-231 breast it was -76.7% (active). Further, the growth was 32.5% in the assay with RXF 393 renal; 29.6% in the assay on SF-268 CNS; 9.4% (active) in the assay on SF-295 CNS; -87.5% (active) in the assay with SF-539 CNS; 0.0548% (active) in the assay with UACC-257 melanoma; -67.3% (active) in the assay on M14 melanoma.

As to `COc1cc(/C=C/C(=O)/C=C(/C=C/c2ccc(OC(C)=O)c(OC)c2)OB(F)F)ccc1OC(C)=O`, the growth was 61.5% in the assay on NCI-H23 lung; 87.1% in the assay on NCI-H226 lung; 99.6% with NCI-H322M lung; 62.5% in the assay with HOP-92 NSCLC; 16.8% in the assay on NCI-H522 lung; 82.7% in the assay on A549/ATCC NSCLC. Moreover, the growth with 786-0 renal is 80.7%; in the assay with COLO 205 colon, 71.2%; in the assay on DU-145 prostate, 64.5%; in the assay with K-562 leukemia, 15.2%; in the assay with MALME-3M melanoma it was 51.7%; in the assay with MDA-MB-231 breast, 80.8%. The growth in the assay on RXF 393 renal is 14.7%; with SF-268 CNS, 81.2%; with SF-295 CNS, 86.7%; in the assay on SF-539 CNS, 56.8%; in the assay on UACC-257 melanoma it was 63%; in the assay with M14 melanoma, 34.1%.

On to `CCOC(=O)c1c(C)oc2ncnc(Nc3ccc(NC(=O)Nc4ccc(CC)cc4)cc3)c12`, for which the growth in the assay with NCI-H23 lung was 90.7%; in the assay with NCI-H226 lung, 104%; in the assay on NCI-H322M lung it was 102%; in the assay with NCI-H522 lung, 83.5%; in the assay on A549/ATCC NSCLC it was 89.2%; in the assay with 786-0 renal, 99.8%. Moreover, the growth was 103% with DU-145 prostate; 98% in the assay on K-562 leukemia; 101% with MALME-3M melanoma; 94.7% in the assay with MDA-MB-231 breast; 98.3% in the assay with RXF 393 renal; 103% with SF-268 CNS. For the same compound, the growth in the assay with SF-295 CNS was 109%; in the assay on SF-539 CNS, 89.4%; in the assay on UACC-257 melanoma it was 111%; in the assay on M14 melanoma, 99.9%.

With `O=C(CCCC(=O)Nc1ccc(Cn2nnc3cc(Cl)c(Cl)cc32)cc1)Nc1ccc(CN2N=NC3C=C(Cl)C(Cl)=CC32)cc1` (stereo not given), the growth in the assay with NCI-H23 lung was 62.2%; with NCI-H226 lung, 72.7%; in the assay on NCI-H322M lung, 74%; in the assay on HOP-92 NSCLC, 64.7%; in the assay on NCI-H522 lung, 62.4%; with A549/ATCC NSCLC it was 74.5%. Also, the growth is 85.3% in the assay on 786-0 renal; 93.3% with DU-145 prostate; 67% in the assay on K-562 leukemia; 97% in the assay with MALME-3M melanoma; 76.4% with MDA-MB-231 breast; 93.7% in the assay with RXF 393 renal. Moreover, the growth in the assay with SF-268 CNS is 78.1%; in the assay on SF-295 CNS it was 71.9%; with SF-539 CNS it was 88.2%; with UACC-257 melanoma, 81.1%; with M14 melanoma it was 87.2%.

As for `CCOC(=O)c1cc(-c2ccc(OC)cc2)[nH]c1NNC(=O)CCOC`, the growth in the assay on NCI-H23 lung was 114%; in the assay with NCI-H226 lung, 105%; with NCI-H322M lung it was 118%; with HOP-92 NSCLC, 73.1%; in the assay on NCI-H522 lung, 98%; with A549/ATCC NSCLC, 99.9%. Besides, the growth with 786-0 renal was 84.3%; in the assay on COLO 205 colon, 109%; in the assay on DU-145 prostate, 108%; with K-562 leukemia, 99.8%; in the assay with MALME-3M melanoma it was 98.4%; in the assay with MDA-MB-231 breast, 95%. Also, the growth is 104% with RXF 393 renal; 121% with SF-268 CNS; 95.3% with SF-295 CNS; 106% with SF-539 CNS; 105% in the assay with UACC-257 melanoma.

`CC(C)(C)c1cc(C[P+](c2ccc(Cl)cc2)(c2ccc(Cl)cc2)c2ccc(Cl)cc2)cc(C(C)(C)C)c1O`: the growth with NCI-H23 lung is 86.5%; in the assay with NCI-H226 lung, 90.6%; with NCI-H322M lung, 86.1%; in the assay with 786-0 renal, 99.1%; with COLO 205 colon, 50.4%; with DU-145 prostate, 108%. The growth is 32.4% in the assay with K-562 leukemia; 37.4% with MALME-3M melanoma; 102% with MDA-MB-231 breast; 68% in the assay on RXF 393 renal; 99.1% in the assay on SF-268 CNS; 91.9% in the assay with SF-295 CNS. The growth with SF-539 CNS is 105%; in the assay on M14 melanoma it was 106%.

Consider `CC1(C)NC(=S)NC1=O`, for which the growth is 101% in the assay with NCI-H23 lung; 99.6% in the assay with NCI-H226 lung; 107% in the assay on NCI-H322M lung; 101% in the assay on HOP-92 NSCLC; 116% in the assay on NCI-H522 lung; 98% with A549/ATCC NSCLC. Also, the growth in the assay with 786-0 renal was 100%; in the assay on COLO 205 colon it was 108%; in the assay with DU-145 prostate, 116%; in the assay with K-562 leukemia, 89%; with MALME-3M melanoma, 106%; in the assay on RXF 393 renal it was 105%. For the same compound, the growth is 111% in the assay with SF-268 CNS; 95.7% in the assay on SF-295 CNS; 111% in the assay on SF-539 CNS; 106% with UACC-257 melanoma; 98.5% with M14 melanoma.

Take `Cc1ccc(C(=O)Nc2ccc(CN3CCN(C)CC3)c(C(F)(F)F)c2)cc1C#Cc1cnc(N)c2ccc(C#N)cc12`: the growth in the assay with NCI-H23 lung is 48.3%; in the assay on NCI-H226 lung, 54.4%; with NCI-H322M lung, 73.8%; in the assay on HOP-92 NSCLC, 13.7%; with NCI-H522 lung, 60.6%; in the assay with A549/ATCC NSCLC it was 36.7%. The growth was -25% (active) in the assay on 786-0 renal; 43.1% with DU-145 prostate; -25.5% (active) in the assay with K-562 leukemia; -51.9% (active) in the assay on MALME-3M melanoma; 11.2% with MDA-MB-231 breast; 30.4% with RXF 393 renal. The growth was 45% with SF-268 CNS; 61.8% in the assay with SF-295 CNS; 51.8% in the assay with SF-539 CNS; 45.6% in the assay on UACC-257 melanoma; 8.81% (active) in the assay with M14 melanoma.

`O=C1CSC(c2ccccc2Cl)N1c1nnc(-c2ccncc2)o1` (stereo not given): the growth was 85.9% in the assay on NCI-H23 lung; 93.9% in the assay on NCI-H226 lung; 105% in the assay on NCI-H322M lung; 95.9% in the assay on HOP-92 NSCLC; 101% with A549/ATCC NSCLC; 93.6% in the assay with 786-0 renal. The growth in the assay on DU-145 prostate is 106%; in the assay on K-562 leukemia it was 104%; with MALME-3M melanoma, 120%; in the assay with MDA-MB-231 breast, 97.7%; in the assay on RXF 393 renal it was 101%; in the assay on SF-268 CNS, 99.5%. The growth is 98.2% in the assay with UACC-257 melanoma and 96.8% with M14 melanoma.

For the compound `CCCCCCCCCCCCCCCCCC1=NCCN1CCNC(C)=O`, the growth in the assay with NCI-H23 lung was 93%; in the assay with NCI-H226 lung it was 100%; in the assay with NCI-H322M lung it was 90.6%; with NCI-H522 lung it was 98.8%; in the assay with A549/ATCC NSCLC it was 79.3%; in the assay on 786-0 renal, 92.3%. The growth in the assay on COLO 205 colon was 92.6%; with DU-145 prostate it was 69.7%; in the assay with K-562 leukemia it was 26.4%; with MALME-3M melanoma it was 98.9%; with MDA-MB-231 breast it was 66.3%; in the assay with RXF 393 renal, 99%. The growth in the assay on SF-268 CNS was 88.7%; in the assay with SF-295 CNS, 108%; in the assay on SF-539 CNS, 86.8%; with UACC-257 melanoma it was 108%; in the assay on M14 melanoma, 101%.
